Reference: the supplement of paper PMC6992640
± gives the standard deviation of the averaged measurements.

Key:
Assay in all cases: cell viability (% of vehicle); higher = less cytotoxic
Conditions in all cases: 10 µM; 72 h
HCI01 = system: HCI01 (cells of a triple-negative basal-like breast cancer xenograft)
HCI03 = system: HCI03 (cells of an ER-positive luminal breast cancer xenograft)
HCI09 = system: HCI09 (cells of a triple-negative luminal androgen receptor type breast cancer xenograft)
HCI11 = system: HCI11 (cells of an ER-positive luminal breast cancer xenograft)
HCI13 = system: HCI13 (cells of an ER-positive luminal breast cancer xenograft)
HCI16 = system: HCI16 (cells of a triple-negative basal-like breast cancer xenograft)
UCD52 = system: UCD52 (cells of a triple-negative basal-like breast cancer xenograft)
WHIM2 = system: WHIM2 (cells of a triple-negative basal-like breast cancer xenograft)
WHIM30 = system: WHIM30 (cells of a triple-negative basal-like breast cancer xenograft)
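Note: PDX cells carrying CMV promoter-driven luciferase, viability read as total photon flux per second by IVIS imaging following D-luciferin, vehicle control 0.1% DMSO.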

Compound	cell viability (HCI01)	cell viability (HCI03)	cell viability (HCI09)	cell viability (HCI11)	cell viability (HCI13)	cell viability (HCI16)	cell viability (UCD52)	cell viability (WHIM2)	cell viability (WHIM30)
O=c1ccc2ccc(OCCCCN3CCN(c4cccc5sccc45)CC3)cc2[nH]1 [Brexpiprazole]	136 ± 21	106	85.7 ± 10	102	123 ± 5.6	162	78.3 ± 6.2	115 ± 9.1	112 ± 8.2
CN(C)C(=O)NC1CCC(CCN2CCN(c3cccc(Cl)c3Cl)CC2)CC1 (stereo unspecified) [Cariprazine]	122 ± 28	72.1	43.9 ± 2.2	67.7	53.4 ± 11	89.7	38.5 ± 6	119 ± 8	118.6 ± 0.35
Cc1ccsc1C(=CCCN1CCC[C@@H](C(=O)O)C1)c1sccc1C [Tiagabine]	96.4 ± 12	81.9	105 ± 4.9	84.2	96.9 ± 1.7	115	89.1 ± 5.2	100 ± 22	96 ± 12
Nc1nc(=O)c2c(CCc3ccc(C(=O)NC(CCC(=O)[O-])C(=O)[O-])cc3)c[nH]c2[nH]1.[Na+].[Na+] (stereo unspecified) [Pemetrexed]	94.1 ± 3.5	102	88.7 ± 10	92.9	105 ± 5.3	105	93.4 ± 13	95.2 ± 9.6	130 ± 10
CC(=O)OC1(C(C)=O)CCC2C3C=C(Cl)C4=CC(=O)C5CC5C4(C)C3CCC21C (stereo unspecified) [Cyproterone Acetate]	88.6 ± 12	112	73.1 ± 17	87.1	145 ± 8	110	89.2 ± 7.3	116 ± 34	128 ± 7.7
CC(C)OC(=O)OCOP(=O)(COC(C)Cn1cnc2c(N)ncnc21)OCOC(=O)OC(C)C.O=C(O)C=CC(=O)O (stereo unspecified) [Tenofovir Disoproxil Fumarate]	106 ± 2.7	130	94.5 ± 7.6	97	51.9 ± 9.2	105	106 ± 12	118 ± 28	136 ± 10
COc1cc(Nc2nc3ccccc3nc2NS(=O)(=O)c2ccc(NC(=O)c3ccc(C)c(OC)c3)cc2)cc(OC)c1	86.4 ± 4.2	102	49.675 ± 0.011	86.9	66.9 ± 17	94.9	84.5 ± 8.2	54.3 ± 12	88.5 ± 24
CC1(C(=O)[O-])CCC2(C)CCC3(C)C(=CC(=O)C4C5(C)CCC(OC(=O)CCC(=O)[O-])C(C)(C)C5CCC43C)C2C1.[Na+].[Na+] (stereo unspecified) [Carbenoxolone disodium]	84.3 ± 8	122	89.2 ± 4.5	103	129 ± 87	108	82.3 ± 1.7	108 ± 11	97.9 ± 2.5
COCC1=C(C(=O)OC(C)OC(=O)OC(C)C)N2C(=O)[C@@H](NC(=O)/C(=N\OC)c3csc(N)n3)[C@H]2SC1 (stereo partly specified) [Cefpodoxime Proxetil]	106 ± 3.7	176	102 ± 11	103	109 ± 18	133	99.2 ± 12	106 ± 3.2	105 ± 12
CC(=O)C1CCC2C3CCC4=CC(=O)CCC4(C)C3CCC12C (stereo unspecified) [Progesterone]	160 ± 12	108	77.8 ± 41	90.6	154 ± 6.9	113	88.9 ± 3.9	148 ± 41	123 ± 16
FC(F)(F)c1ccc(C=Cc2nc(COc3ccc(CCCCn4ccnn4)cc3)co2)cc1 [Mubritinib (TAK 165)]	111 ± 4	89.9	26.1 ± 3.1	62.2	65.54 ± 0.49	124	56.43 ± 0.074	120 ± 31	63.1 ± 6.1
CN1CCC(OC(c2ccccc2)c2ccccc2)CC1.Cl [Diphenylpyraline HCl]	86 ± 3.4	99.9	97.7 ± 17	106	97.2 ± 13	91.7	75.5 ± 12	84.7 ± 21	107 ± 14
NC(CO)(CO)CO [Trometamol]	86.3 ± 6.3	114	94.9 ± 21	91.5	58.4 ± 13	104	86 ± 7	99.2 ± 16	113 ± 12
COc1cc(NS(=O)(=O)c2ccc(N)cc2)nc(OC)n1 [Sulfadimethoxine]	91.8 ± 17	155	103 ± 14	103	116 ± 1.2	118	112 ± 5.2	86.1 ± 9.4	172 ± 27
FC(F)(F)c1ccc(CNc2ccc(Cc3c[nH]c4ncc(Cl)cc34)cn2)cn1 [Pexidartinib (PLX3397)]	100 ± 1.4	139	73.6 ± 3.9	91.3	96.9 ± 7.1	116	97.4 ± 16	96.5 ± 8.4	86 ± 11
CCOC(=O)C1=CC(OC(CC)CC)C(NC(C)=O)C(N)C1 (stereo unspecified) [Oseltamivir]	111 ± 11	124	96.2 ± 20	97.4	99.2 ± 7.4	91	96.03 ± 0.49	91.98 ± 0.9	126 ± 6.9
CCCCOc1cc(C(=O)NCCN(CC)CC)c2ccccc2n1.Cl [Dibucaine (Cinchocaine) HCl]	124 ± 13	154	92.3 ± 9.3	103	116 ± 5.1	101	68 ± 3.4	96.4 ± 5.9	109 ± 4.7
CCN(CC)C(=O)C(C#N)=Cc1cc(O)c(O)c([N+](=O)[O-])c1 [Entacapone]	121 ± 8.8	159	105 ± 2.4	80.8	98.77 ± 0.41	105	98.7 ± 14	192 ± 14	104 ± 7
O=C(O)C=Cc1ccccc1 [Cinnamic acid]	98.7 ± 32	108	96 ± 4.4	94.3	107 ± 15	121	98.4 ± 12	105 ± 15	117.9 ± 0.11
O=S(=O)(O)NC1CCCCC1 [Cyclamic acid]	91.4 ± 14	118	94.4 ± 2	91.9	58.1 ± 1.3	121	88.7 ± 18	104 ± 13	106 ± 5.2

Compound	cell viability (HCI01)	cell viability (HCI03)	cell viability (HCI09)	cell viability (HCI11)	cell viability (HCI13)	cell viability (HCI16)	cell viability (UCD52)	cell viability (WHIM2)	cell viability (WHIM30)
CO/N=C(\C(=O)N[C@@H]1C(=O)N2C(C(=O)O)=C(CSc3nc(=O)c(O)nn3C)CS[C@H]12)c1csc(N)n1 [Ceftriaxone Sodium Trihydrate]	148 ± 45	111	98.6 ± 26	101	77.6 ± 1.9	125	106 ± 1.4	130 ± 13	109 ± 2.1
O=C(O)CCC(=O)O.O=C(OC1CN2CCC1CC2)N1CCc2ccccc2C1c1ccccc1 (stereo unspecified) [Solifenacin succinate]	90.4 ± 10	107	91.8 ± 7	86.9	118 ± 9.5	104	57.36 ± 0.49	76.8 ± 2.9	87.6 ± 3.7
CO[C@H]1O[C@@H]2O[C@@]3(C)CC[C@H]4[C@H](C)CC[C@@H]([C@H]1C)[C@@]24OO3 [Artemether (SM-224)]	102 ± 17	111	79.3 ± 25	74.7	84.1 ± 3.5	123	77 ± 4.6	117 ± 3.2	99.8 ± 3.1
O=C1CCC(C(=O)N2CSCC2C(=O)O)N1 (stereo unspecified) [Pidotimod]	93.1 ± 30	137	96.2 ± 5.1	96.7	132 ± 3.4	108	98.5 ± 9.8	90 ± 22	122 ± 2.3
CCCCCOc1ccc(-c2cc(-c3ccc(C(=O)NC4CC(O)C(O)NC(=O)C5C(O)C(C)CN5C(=O)C(C(O)CC(N)=O)NC(=O)C(C(O)C(O)c5ccc(O)c(OS(=O)(=O)[O-])c5)NC(=O)C5CC(O)CN5C(=O)C(C(C)O)NC4=O)cc3)no2)cc1.[Na+] (stereo unspecified) [Micafungin sodium]	104 ± 7.9	96.4	85.7 ± 5.6	92.6	113 ± 4	93.3	75.7 ± 12	39.4 ± 2.2	99 ± 12
CC1CCc2c(N3CCC(O)CC3)c(F)cc3c(=O)c(C(=O)O)cn1c23 (stereo unspecified) [Nadifloxacin]	83.8 ± 17	122	79 ± 2.1	93.8	103 ± 3.5	120	77.6 ± 6.6	74.2 ± 3.4	122 ± 6.2
CC(C)OC(=O)C(C)NP(=O)(OCC1OC(n2ccc(=O)[nH]c2=O)C(C)(F)C1O)Oc1ccccc1 (stereo unspecified)	85.3 ± 7.8	103	79.3 ± 11	79.5	82.5 ± 5.5	141	84.26 ± 0.3	104 ± 7	120 ± 5
Cc1c(O)cccc1C(=O)NC(CSc1ccccc1)C(O)CN1CC2CCCCC2CC1C(=O)NC(C)(C)C (stereo unspecified) [Nelfinavir]	117 ± 39	93.4	52.9 ± 40	97.2	89.3 ± 0.59	101	68.7 ± 4	89.2 ± 16	61.5 ± 6.5
Clc1ccc2nsnc2c1NC1=NCCN1 [Tizanidine]	97.7 ± 3.7	94.6	149 ± 74	110	109 ± 26	110	101 ± 7.1	82.1 ± 22	91.9 ± 20
N[C@@H](Cc1cc(I)c(Oc2cc(I)c(O)c(I)c2)c(I)c1)C(=O)O [L-Thyroxine]	66.5 ± 44	151	114 ± 14	93.3	150 ± 56	136	85 ± 2.5	93.6 ± 27	177 ± 6.2
CCCCN1CCCCC1C(=O)Nc1c(C)cccc1C.Cl (stereo unspecified) [Levobupivacaine HCl]	109 ± 22	101	117 ± 29	106	121 ± 14	141	107 ± 4.1	96.2 ± 3	163 ± 5.2
CC1=NS(=O)(=O)c2cc(Cl)ccc2N1 [Diazoxide]	92.6 ± 9.1	151	86.4 ± 17	98.1	99.6 ± 11	102	104 ± 2.7	95.9 ± 3.5	117 ± 3.8
O=c1ccn(C2OC(CO)C(O)C2O)c(=O)[nH]1 (stereo unspecified) [Uridine]	106 ± 10	115	100.8 ± 0.17	100	103 ± 21	104	85.6 ± 2.8	89.7 ± 4.7	131 ± 9.8
Cc1ccccc1C(=O)Nc1ccc(C(=O)N2CCCC(O)c3cc(Cl)ccc32)c(C)c1 (stereo unspecified) [Tolvaptan]	97.7 ± 38	138	80.4 ± 7.1	85.9	101 ± 5	159	89 ± 4.9	92.5 ± 19	157 ± 8.1
Cc1ccccc1N1C(=O)c2cc(S(N)(=O)=O)c(Cl)cc2NC1C (stereo unspecified) [Metolazone]	121 ± 18	129	98.5 ± 8.3	57.9	132 ± 16	198	107 ± 1.9	103 ± 6.2	127 ± 13
N.N.[Cl][Pt+2][Cl] [Cisplatin]	114 ± 0.99	124	64 ± 66	119	66.6 ± 27	117	99.9 ± 11	117 ± 18	133 ± 14
CCNC(=O)CCCC=CCC1C(O)CC(O)C1C=CC(O)CCc1ccccc1 (stereo unspecified) [Bimatoprost]	80.9 ± 64	154	91.9 ± 22	97.5	118 ± 6.7	144	86.2 ± 4.6	98.4 ± 23	148 ± 9.5
Cc1cc2c(s1)=Nc1ccccc1NC=2N1CCN(C)CC1 [Olanzapine]	90.18 ± 0.87	107	105 ± 2.8	88.7	88.6 ± 14	112	87.7 ± 4.5	90.9 ± 8.5	107 ± 16
NC1CCCCC1N.O=C([O-])C(=O)[O-].[Pt+2] (stereo unspecified) [Oxaliplatin]	97.5 ± 3.3	108	75.7 ± 30	114	89 ± 12	118	137 ± 9.3	108 ± 14	154 ± 2
